DT40 TDP1 no CPT: qHTS for Inhibitors of human tyrosyl-DNA phosphodiesterase 1 (TDP1): qHTS in cells in absence of CPT; DT40 Tdp1-/- hTDP1 cells, no CPT, ATP luminescence, 48 h; Potency, µM (doses to about 46.2 µM), actives largely listed as inhibitors; 15% of 420,000 active; AID 686978, 2013; note: nearly all actives have a fitted effect of over 55% in size
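Seeded 400 DT40-hTDP1 cells/well (vehicle DMSO, no 20 nM CPT); pinned compounds; ≥48 hr at 37 °C; CellTiter-Glo luminescence as viability measure.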
PLK1 PBD block: PLK1 (human) polo-box domain binding inhibition; AID 720504; Plk1 PBD binding of FITC phosphopeptide, fluorescence polarization; Potency, µM, actives largely listed as inhibitors; 2.8% of 360,000 active; note: series mostly up to about 57 µM; nearly all actives have a fitted effect of over 65% in size
KAT2A inh: GCN5L2 (KAT2A) acetyltransferase inhibition; Q92830; GCN5L2 HAT assay, ThioGlo1 CoA-SH fluorescence; Potency, µM (top dose mostly 58.9 µM), usual class: inhibitors; 0.21% of 390,000 active
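ThioGlo1-coupled HAT assay: 20nM GCN5L2, 70uM acetyl-CoA, 75uM H3(1-25) peptide, pH 7.5. Fluorescence read at 340/540nm at start and after 20 min at room temperature.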
VDR inhibitor: inhibitors of human vitamin D receptor | P11473 | VDR-SRC2-3 peptide fluorescence polarization, 2 h | Potency, µM, hits mostly inhibitors | 0.93% of 400,000 active | AID 504847
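Compounds are added to VDR with labelled SRC2-3 coactivator peptide and held 2 h at room temperature. Inhibition of the VDR–peptide interaction is then read as a change in fluorescence polarization.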
DT40 TDP1 CPT: growth inhibition of DT40 Tdp1-/-;hTDP1 cells with camptothecin (screen for TDP1 inhibitors); chicken DT40 Tdp1-/-;hTDP1 cells + 20 nM CPT, ATP luminescence, 48 h; 12% of 420,000 active; Potency, µM (top dose mostly 46.2 µM), usual class: inhibitors; note: nearly all actives have a fitted effect of over 55% in size
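Cell growth measured by CellTiter-Glo luminescence after a minimum 48 h, 37 C compound exposure with 20 nM CPT in Tdp1-knockout DT40 cells stably expressing hTDP1, seeded 400/well; qHTS titration format.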
TDP1 block: blocks human tyrosyl-DNA phosphodiesterase 1. Q9NUW8. recombinant TDP1, AlphaScreen DNA substrate cleavage. Potency, µM (doses to about 130 µM), hits mostly inhibitors. 0.28% of 350,000 active. AID 485290; note: nearly all actives have a fitted effect of over 40% in size
Target sequence (Q9NUW8 whole entry, looked up): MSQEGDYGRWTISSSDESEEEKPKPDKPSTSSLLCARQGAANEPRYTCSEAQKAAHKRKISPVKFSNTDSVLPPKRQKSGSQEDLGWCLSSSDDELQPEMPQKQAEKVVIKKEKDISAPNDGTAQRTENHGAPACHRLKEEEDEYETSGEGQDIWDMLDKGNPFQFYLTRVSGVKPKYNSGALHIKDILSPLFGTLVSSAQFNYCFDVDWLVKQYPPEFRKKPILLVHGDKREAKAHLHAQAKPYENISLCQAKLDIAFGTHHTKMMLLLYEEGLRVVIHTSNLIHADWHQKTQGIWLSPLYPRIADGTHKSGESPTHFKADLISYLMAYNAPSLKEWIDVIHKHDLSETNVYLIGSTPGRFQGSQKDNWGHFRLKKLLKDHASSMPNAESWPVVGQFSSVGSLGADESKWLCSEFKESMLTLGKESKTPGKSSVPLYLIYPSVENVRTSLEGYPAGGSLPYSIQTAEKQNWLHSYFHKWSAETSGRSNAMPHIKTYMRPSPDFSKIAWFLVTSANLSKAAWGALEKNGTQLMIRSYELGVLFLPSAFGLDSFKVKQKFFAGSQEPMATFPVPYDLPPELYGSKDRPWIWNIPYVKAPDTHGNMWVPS
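Recombinant human Tdp1 (E. coli-expressed, 1 nM final) preincubated with compounds 15 min at room temperature, then 5'-biotin/3'-phosphotyrosine-FITC DNA substrate (15 nM final) added for 5 min. AlphaScreen beads (10 ug/ml final) added 10 min; cleavage lowers signal.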
A number is an active result; n = inactive; u = inconclusive; x = no result given; [ ] = dose if it differs, or a comment. Hits are enriched below; roughly 18% of the tested compounds scored in any of these assays. Calls come from the whole dose curve; as a rule, active = well fitted curve in the direction sought with a large enough effect; inconclusive = small, poorly fitted or top-dose-only effect, or another doubt; inactive = no such curve, though single readings can be large; an effect the other way counts as inactive or inconclusive.

SMILES | DT40 TDP1 no CPT | PLK1 PBD block | KAT2A inh | VDR inhibitor | DT40 TDP1 CPT | TDP1 block
CCCOP(=O)(OCCC)c1c([N+](=O)[O-])cc(C(F)(F)F)cc1[N+](=O)[O-] | 18.4µM | n | n | n | u | n
Cc1nc(Oc2ccccc2)c2ccccc2n1 | u | n | n | n | n | n
Cc1ccc2nc3c(cc2c1)CN(Cc1ccco1)C(=NCC1CCCO1)S3 (stereo not drawn) | u | 27µM | n | u | u | n
CC1=CC(=O)CC(C)(C)C1(O)/C=C/C(C)=C/C(=O)O (stereo not drawn) | n[9.04 µM] | n | n | n | n[9.04 µM] | n
CC(C)CNC(=S)N1CCC(C(=O)c2ccc(F)cc2)CC1 | u | n | n | n | u | x
CCOc1ccc(CCNC(=O)c2cc3sc(CC)cc3n2C)cc1OCC | 11.6µM | x | n | n | 14.6µM | n
Cc1cc(Cl)c2oc(C(=O)N(C)Cc3cc(C)[nH]n3)c(C)c2c1 | n | n | n | n | n | n
COc1cc(NC(=O)c2ccccc2F)c(OC)cc1NC(=O)CN1CCCCC1 | 16.4µM | n | n | n | u | n
Nc1ncnc2nc(SCCOc3ccc(Cl)cc3)[nH]c12 | n | n | n | n | n | n
CCn1c(/C=C/Nc2ccccc2)[n+](CC)c2cc(Cl)c(Cl)cc21 | 3.3µM | n | n | n | 2.6µM | n
CCN(CC)c1ccc(-c2sc(Nc3ccccc3)n[n+]2-c2ccc(F)cc2)cc1 | 26µM | n | n | n | u | x
Cc1ccc(NC(=O)C(C)n2nnc3sc4c(c3c2=O)CCCC4)cc1Cl (stereo not drawn) | 15µM | x | n | n | u | n
CCCOC(=O)C[N+](C)(C)CCOC1CC2CCC1(C)C2(C)C (stereo not drawn) | 4.6µM | n | n | n | 8.2µM | n
Cn1cccc1Cc1nnc(SCC(=O)NCc2ccccc2)n1-c1ccc(F)cc1 | u | n | n | n | 16µM | n
NC(=O)C(C(=O)/C=C/c1ccc(Cl)cc1)=C1SCCS1 | 8.2µM | n | n | n | 3.26µM | x
CCCCC(=O)N/N=C/c1ccc(Sc2cccc3cccnc23)o1 | 23.1µM | n | n | n | u | n
CCN1CCN(C(=O)CCc2ccc(S(=O)(=O)NCCc3ccccc3)cc2)CC1 | u | n | n | n | n | n
NS(=O)(=O)c1ccc(S(=O)(=O)N2CCN(c3nc(-c4cccs4)nc4ccccc34)CC2)cc1 | u | x | x | u | u | n
CCc1ccc(-n2c(=O)c3sc4ccccc4c3n(Cc3cccc(F)c3)c2=O)cc1 | u | x | n | n | n | n
COc1ccc(NC(=O)c2ccccn2)cc1 | u | n | n | n | u | n
COc1cccc(/C=C2/C(=O)NN(c3ccccc3)C2=O)c1 | u | 5.32µM | n | u | u | x
COc1ccccc1Nc1nc2ccc(C)cc2n2cnnc12 | 18µM | n | n | n | u | x
Cc1ccc(/C=N/n2c(-c3cccs3)n[nH]c2=S)cc1 | u | u | n | n | u | n
CC1CCN(CCCNC(=O)C2CCN(S(=O)(=O)N3CCC4(CC3)OCCO4)CC2)CC1 | n | n | n | n | n | n
Cc1cccc(/C=N/NC(=O)c2cc(C)nc3ccccc23)n1 | u | n | n | n | u | n
SMILES | DT40 TDP1 no CPT | PLK1 PBD block | KAT2A inh | VDR inhibitor | DT40 TDP1 CPT | TDP1 block
COc1ccc(O)c(/C=N/NC(=O)c2c(C)nnn2-c2nonc2N)c1 | 8.2µM | n | u | n | 18.4µM | u
Cc1cc(Nc2cccc(C(F)(F)F)c2)nc2ccc(NC(=O)c3cccnc3)cc12 | 2.3µM | x | n | n | 4.1µM | n
Cc1cc(C)c(S(=O)(=O)Nc2ccc(-c3ccc(N4CCCCCC4)nn3)cc2)c(C)c1 | u | x | n | n | u | n
COc1ccc(-c2nc3c(c(SCc4ccc(Br)cc4)n2)Cc2c(CO)cnc(C)c2O3)cc1 | 4.11µM | x | n | n | u | n
CCNC(=O)[C@H]1O[C@@H](n2cnc3c(N)nc(NCCc4ccc(CCC(=O)O)cc4)nc32)[C@H](O)[C@H]1O | x | x | x | x | x | n
CC1CN(c2nc(N(C)c3ccccc3)nc(N)c2[N+](=O)[O-])CC(C)O1 (stereo not drawn) | u | n | n | n | n | x
COC(=O)c1ccc(CN2CCC3(CCC(CNC(=O)c4ccccc4)O3)CC2)cc1 (stereo not drawn) | n | x | x | x | n[9.04 µM] | x
CCN(Cc1ccc(OC)c(F)c1)C(C)C(=O)Nc1ccc(S(=O)(=O)N2CCCC2)cc1 (stereo not drawn) | 21µM | n | n | n | u | n
CCC(=O)Nc1cc(NC(=O)CSc2ncc(-c3ccc(F)cc3)n2Cc2ccco2)ccc1C | n | n | n | n | n | n
Cc1cccc(Cn2c(=O)n(-c3ccc(CC(=O)NCc4ccco4)cc3)c(=O)c3sccc32)c1 | 14.6µM | n | n | n | 25.9µM | n
Cc1cccc(Nc2nnc(-c3ccc(N4CCOCC4)c([N+](=O)[O-])c3)c3ccccc23)c1 | 18.4µM | n | n | n | u | n
CN(Cc1nc(-c2ccncc2)no1)S(=O)(=O)c1ccc(Cl)cc1 | u | n | n | n | u | n
Cc1nnc(NC(=O)C2CCCO2)s1 (stereo not drawn) | n | u | n | n | n | n
Cc1sc(NC(=O)C2=COCCO2)nc1-c1ccc(F)cc1 | 20.6µM | n | n | n | 16.4µM | n
CC(=O)c1cccc(NS(=O)(=O)c2ccc3[nH]c4c(c3c2)CCCCC4)c1 | 16.4µM | x | n | n | 20.6µM | n
COc1ccc(-c2nc3cnc(N4CCOCC4)nc3n(C)c2=O)cc1 | n | x | n | n | n | x
N#Cc1ccccc1NC(=O)COC(=O)/C=C/c1ccc(S(=O)(=O)N2CCOCC2)cc1 | n | n | n | n | n | n
CCc1ccc(NC(=O)N2CCN(Cc3cc(=O)n4nc(-c5ccccc5OC)sc4n3)CC2)cc1 | 15µM | x | n | n | u | n
Cc1ccccc1SC1CCN(Cc2nc(C3CC3)no2)CC1 | n | n | n | n | n | n
O=C(NCCCN1CCOCC1)c1cccc(S(=O)(=O)N2CCc3ccccc32)c1 | 23.1µM | n | x | x | u | x
O=C(NNc1nc(-c2ccc(Cl)cc2)cs1)c1ccco1 | 10µM | n | n | n | 18µM | n
CCn1nc(C)c(CNC(=O)c2cc(COc3cncc(Cl)c3)on2)c1C | u | 24µM | n | u | u | x
Cc1cc(C(=O)N(Cc2cc3cc4c(cc3nc2N2CCOCC2)CCC4)CC2CCCO2)c(=O)[nH]c1C (stereo not drawn) | n | x | x | x | n | x
c1ccc(C(c2ccccc2)N2CCN(Cc3nc(-c4cnccn4)no3)CC2)cc1 | n | n | n | n | u | x
